Measured values published in PubChem BioAssay (NCATS).
Records with an inconclusive call do not appear. Calls of active or inactive are those of the source. The call rests on the fitted dose curve; in most records, active means well fitted inhibition curve with a large enough effect; inconclusive means small, poorly fitted or top-dose-only effect; inactive means flat fitted curve, though single readings scatter.

Target: Ubiquitin carboxyl-terminal hydrolase 1 (Homo sapiens) (UniProt O94782)
Experiment: Inhibitors of USP1/UAF1: Pilot qHTS (AID 504865);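 further: rhodamine fluorescence freed from ubiquitin-rhodamine substrate followed over time; top concentration of the series differs between compounds; nearly all actives have a fitted effect of over 35% in size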
Settings: purified USP1/UAF1, Ub-rhodamine cleavage fluorescence; series mostly up to 54.9 µM
In short: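 1nM USP1/UAF1 + cpd, 15 min RT; start w/ Ub-Rho 150nM final; kinetic FL 480/540 nm, 6 reads q60 s. Buffer 50mM HEPES pH 7.8, 0.5mM EDTA, 1mM TCEP, 0.01% Tween-20, 0.1 mg/ml BSA.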

Ubiquitin carboxyl-terminal hydrolase 1 (Homo sapiens), sequence (O94782 whole entry, looked up): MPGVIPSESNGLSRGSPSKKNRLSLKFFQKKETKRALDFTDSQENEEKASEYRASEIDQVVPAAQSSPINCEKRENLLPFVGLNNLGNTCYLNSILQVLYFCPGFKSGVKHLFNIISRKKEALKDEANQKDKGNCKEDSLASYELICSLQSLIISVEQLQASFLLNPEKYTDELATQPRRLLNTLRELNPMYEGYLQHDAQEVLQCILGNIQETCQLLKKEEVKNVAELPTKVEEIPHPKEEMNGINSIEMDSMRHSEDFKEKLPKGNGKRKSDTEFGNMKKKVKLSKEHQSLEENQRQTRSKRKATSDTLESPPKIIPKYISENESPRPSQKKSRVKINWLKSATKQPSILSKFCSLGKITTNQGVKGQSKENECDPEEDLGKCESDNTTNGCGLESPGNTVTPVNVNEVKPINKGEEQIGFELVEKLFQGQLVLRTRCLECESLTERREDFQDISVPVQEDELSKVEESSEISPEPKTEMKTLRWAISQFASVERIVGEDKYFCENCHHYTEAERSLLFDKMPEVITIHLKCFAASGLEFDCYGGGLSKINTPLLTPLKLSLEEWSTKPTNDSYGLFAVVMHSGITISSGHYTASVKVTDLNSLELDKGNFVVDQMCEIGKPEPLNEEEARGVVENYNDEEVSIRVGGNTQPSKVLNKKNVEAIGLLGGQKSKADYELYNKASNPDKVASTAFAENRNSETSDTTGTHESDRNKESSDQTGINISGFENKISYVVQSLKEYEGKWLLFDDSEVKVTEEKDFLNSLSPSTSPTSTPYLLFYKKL

Potency, inactive:
CC(=O)NCCNc1nc(-c2cccc(NS(C)(=O)=O)c2)nc2ccccc12
Cc1noc(C)c1-c1nccc(NCCN2CCOCC2)n1
Cc1cnc(CNc2ccnc(-c3cccc(NS(C)(=O)=O)c3)n2)cn1
COc1cccc(Cn2c(=O)c(-c3cccc(C#N)c3)nc3cnc(N4CCOCC4)nc32)c1
CN(C)C(=O)c1ccc(-c2cncnc2-n2ccnc2)cc1
COc1ccccc1-c1cc(NCc2cnc(C)cn2)ncn1
CNc1nc(-c2cccc(C#N)c2)nc2ccccc12
COc1ccc2[nH]cc(CCNc3nc(-c4ccc(N(C)C)cc4)nc4ccccc34)c2c1
COCCNc1nc(-c2c(C)noc2C)nc2ccccc12
CN(C)C(=O)c1ccc(-c2ccc3ncnc(N4CCOCC4)c3c2)cc1
COc1cccc(Cn2c(=O)c(-c3ccc(F)cc3)nc3cncnc32)c1
Cc1noc(C)c1-c1nc(NC2CC2)c2ccccc2n1
Cn1cc(-c2nc3cncnc3n(C3CC3)c2=O)c2ccccc21
COc1ccc(-c2nc3cnc(OCc4ccccc4)nc3n(CCC#N)c2=O)cc1
COc1ccc2[nH]cc(CCNc3ccnc(-c4ccc(N(C)C)cc4)n3)c2c1
Cn1cc(-c2nc3cncnc3n(Cc3ccccc3Cl)c2=O)c2ccccc21
COc1cccc(-c2cc(NCc3cnc(C)cn3)ncn2)c1
COc1ccc(Oc2ncc3nc(-c4ccc(F)cc4)c(=O)n(Cc4cccs4)c3n2)cc1
